Experimental data from PubChem BioAssay (Tox21).
Several values for one entry are separate records, joined by “and”; a condition that tells them apart may be missing. Equal values may be shown once. Results filed as inconclusive are left out. A call without a number means that no potency is given here. Some compounds were tested as several samples or in several runs, with calls that do not always agree. Activity calls are given as the source filed them. Unless noted, the call rests on the fitted dose curve; in most records, active means well fitted curve in the direction sought with a large enough effect in the repeat runs; inconclusive means weak or mixed curves; inactive means no such curve, though single readings can be large; an effect the other way counts as inactive or inconclusive.

What was measured:
[1] = qHTS assay for small molecule agonists of the p53 signaling pathway (AID 651631; calls by dose curve; further: nearly all actives have a fitted effect of over 15% in size; further: potency means the concentration at half of the fitted maximal effect)
Summary of the method: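 p53RE-bla HCT-116 cells; compounds 16 h, 37 °C; LiveBLAzer B/G FRET substrate 2 h RT; fluorescence intensity read-out, qHTS format.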

[2] = qHTS assay for small molecules that induce genotoxicity in human embryonic kidney cells expressing luciferase-tagged ATAD5 (AID 651632); further: nearly all actives have a fitted effect of over 15% in size; further: potency means the concentration at half of the fitted maximal effect
Summary of the method: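 HEK293T cells carrying luciferase-tagged ATAD5 were given compound or DMSO vehicle and incubated 16 hr at 37C, 5% CO2. Luciferase activity was read after 30 min at room temperature with Amplite; a rise signals genotoxic stress.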

[3] = qHTS assay for small molecule agonists of the p53 signaling pathway - cell viability (AID 651633; calls by dose curve; further: nearly all actives have a fitted effect of over 30% in size; further: potency means the concentration at half of the fitted maximal effect)
Summary of the method: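 p53RE-bla cells were treated with compound for 16 hours at 37 C. Cytotoxicity was then measured as CellTiter-Glo luminescence after 30 min at room temperature.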

[4] = qHTS assay for small molecules that induce genotoxicity in human embryonic kidney cells expressing luciferase-tagged ATAD5 - cell viability (AID 651634; calls by dose curve; further: nearly all actives have a fitted effect of over 25% in size; further: potency means the concentration at half of the fitted maximal effect)
Summary of the method: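 HEK293T cells carrying luciferase-tagged ATAD5, 2,000 cells/well, exposed to compound for 15.5 hr at 37C. Viability read as live-cell protease activity by CellTiter-Fluor fluorescence after 30 min at 37C.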

[5] = qHTS assay for small molecule disruptors of the mitochondrial membrane potential - cell viability (AID 720634; calls by dose curve; further: nearly all actives have a fitted effect of over 20% in size; further: potency means the concentration at half of the fitted maximal effect)
Summary of the method: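 HepG2 cells, 2,000 per well, attached overnight, then treated 1 hr at 37 C, 5% CO2. Viability read as ATP by CellTiter-Glo luminescence after 30 min at room temperature. Read in the same wells as the m-MPI membrane-potential dye assay.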

[6] = qHTS assay to test for compound auto fluorescence at 590 nm (red) in HepG2 cells (AID 720674)
Summary of the method: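 Seeding: 2,000 HepG2 cells/well, MEM/10% FBS, overnight 37 C. Dosing: compound vs DMSO. Incubation: 1 hr, 37 C, 5% CO2. Read: fluorescence 540 ex/590 em, Rose Bengal sodium as red reference.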

[7] = qHTS assay to test for compound auto fluorescence at 535 nm (green) in HepG2 cells (AID 720675)
[8] = qHTS assay to test for compound auto fluorescence at 460 nm (blue) in HEK293 cells (AID 720678)
Summary of the method: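 HEK293 cells (2,000 per well, medium with 10% dialyzed FBS) attached for 4-5 hr at 37C, then received compound and stood overnight at 37C, 5% CO2. Blue fluorescence was read at Ex/Em 405/460 nm and expressed relative to triamterene.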

[9] = qHTS assay to test for compound auto fluorescence at 590 nm (red) in HEK293 cells (AID 720679)
Summary of the method: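 HEK293 cells (2,000/well, medium with 10% dialyzed FBS) attached for 4-5 hr at 37C, received 23 nL compound and were incubated overnight at 37C, 5% CO2. Red fluorescence was then read at 540/590nm Ex/Em, referenced to Rose Bengal sodium.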

[10] = qHTS assay to test for compound auto fluorescence at 535 nm (green) in HEK293 cells (AID 720680)
[11] = qHTS assay to test for compound auto fluorescence at 460 nm (blue) in HEK293 cell free culture (AID 720681)
Summary of the method: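 Compounds were added to cell-free DMEM with 10% FBS and fluorescence read directly. The blue channel used 405 nm excitation and 460 nm emission, with triamterene as the reference fluorophore.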

[12] = qHTS assay to test for compound auto fluorescence at 535 nm (green) in HEK293 cell free culture (AID 720682)
Summary of the method: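 Cell-free medium (DMEM, 10% FBS) receives compound or DMSO by pintool. Plate read directly at Ex 485/Em 535 nm. Signal converted to fluorescein equivalency.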

[13] = qHTS assay to test for compound auto fluorescence at 590 nm (red) in HEK293 cell free culture (AID 720683)
Summary of the method: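 Cell-free wells of DMEM with 10% FBS received compound, and intrinsic fluorescence was read at excitation/emission 540/590 nm. Values expressed as equivalence to Rose Bengal sodium.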

[14] = qHTS assay to test for compound auto fluorescence at 460 nm (blue) in HepG2 cell free culture (AID 720685)
Summary of the method: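 Compound (23 nL) or DMSO pinned into cell-free MEM with 10% FBS; blue fluorescence read at 405/460 nm excitation/emission, expressed as auto-fluorescence equivalency to triamterene.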

[15] = qHTS assay to test for compound auto fluorescence at 535 nm (green) in HepG2 cell free culture (AID 720686)
[16] = qHTS assay to test for compound auto fluorescence at 460 nm (blue) in HepG2 cells (AID 720687)
Summary of the method: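 HepG2 cells in MEM with 10% FBS, attached overnight at 37 C, were exposed to compound or DMSO for 1 hr at 37 C, 5% CO2. Blue fluorescence was read at 405/460 nm, with triamterene as reference fluorophore.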

[17] = qHTS assay to test for compound auto fluorescence at 590 nm (red) in HepG2 cell free culture (AID 720684)
Summary of the method: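 Compound was pinned into wells holding MEM with 10% FBS and no cells, and red fluorescence was read at Ex/Em 540/590 nm. Signal is expressed as auto fluorescence equivalency relative to Rose Bengal sodium.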

[18] = target: Glucocorticoid receptor (Homo sapiens) (UniProt P04150); test: qHTS assay to identify small molecule agonists of the glucocorticoid receptor (GR) signaling pathway (AID 720691; active means well fitted activation curve with a large enough effect in the signal ratio in the repeat runs, not every such curve was filed as active; the % refers to the signal ratio)
Summary of the method: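 GR-bla HeLa cells carrying a GRE-driven beta-lactamase reporter, exposed to compounds for 18 h at 37 C. Reporter activation read as fluorescence after 2 h with LiveBLAzer B/G FRET substrate at room temperature.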

[19] = target: Glucocorticoid receptor (Homo sapiens) (UniProt P04150); test: qHTS assay to identify small molecule antagonists of the glucocorticoid receptor (GR) signaling pathway (AID 720692; active means well fitted inhibition curve with a large enough effect in the signal ratio in the repeat runs, not every such curve was filed as active; the % refers to the signal ratio; further: potency means the concentration at half of the fitted maximal effect)
Summary of the method: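 GR-bla HeLa cells carrying a GRE-driven beta-lactamase reporter received compound after 4 h plating, then dexamethasone (5 nM final). After 18 h at 37C, the FRET substrate was loaded for 2 h at room temperature and fluorescence read.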

[20] = qHTS assay for small molecule disruptors of the mitochondrial membrane potential (AID 720635); further: potency means the concentration at half of the fitted maximal effect
Summary of the method: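 HepG2 cells exposed to compound 1 hr at 37C, then Mito-MPS dye 30 min. Ratio read of aggregate (540/590 nm) versus monomer (490/535 nm) fluorescence.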

Chain of Glucocorticoid receptor (Homo sapiens) (P04150 whole entry, looked up): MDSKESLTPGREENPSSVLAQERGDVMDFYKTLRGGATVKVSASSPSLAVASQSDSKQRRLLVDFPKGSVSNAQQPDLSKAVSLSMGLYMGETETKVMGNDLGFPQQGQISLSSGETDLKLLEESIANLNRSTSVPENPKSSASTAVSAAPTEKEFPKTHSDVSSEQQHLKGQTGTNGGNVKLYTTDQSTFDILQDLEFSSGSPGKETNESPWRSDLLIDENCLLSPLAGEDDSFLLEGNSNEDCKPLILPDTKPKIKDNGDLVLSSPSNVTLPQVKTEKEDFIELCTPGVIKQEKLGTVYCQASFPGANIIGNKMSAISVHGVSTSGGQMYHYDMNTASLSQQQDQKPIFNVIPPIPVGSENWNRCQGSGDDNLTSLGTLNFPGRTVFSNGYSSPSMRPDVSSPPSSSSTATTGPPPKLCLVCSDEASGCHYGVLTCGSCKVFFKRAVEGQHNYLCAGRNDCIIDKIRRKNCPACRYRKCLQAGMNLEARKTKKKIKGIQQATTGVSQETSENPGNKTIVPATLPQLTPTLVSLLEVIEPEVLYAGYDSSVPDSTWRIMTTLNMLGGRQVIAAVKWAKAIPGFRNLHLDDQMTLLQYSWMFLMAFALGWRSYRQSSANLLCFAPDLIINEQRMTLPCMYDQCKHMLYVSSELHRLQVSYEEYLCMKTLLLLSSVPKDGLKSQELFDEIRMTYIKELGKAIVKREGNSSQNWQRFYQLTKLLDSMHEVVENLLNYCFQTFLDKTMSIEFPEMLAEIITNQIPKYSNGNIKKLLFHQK

Compound	Potency [1]	Potency [2]	Potency [3]	Potency [4]	Potency [5]	outcome [6]	outcome [7]	Potency [8]	outcome [9]	outcome [10]	Potency [11]	outcome [12]	outcome [13]	Potency [14]	outcome [15]	Potency [16]	outcome [17]	outcome [18]	Potency [19]	Potency [20]
CC1(C)C(C(=O)OC(C#N)c2cccc(Oc3ccccc3)c2)C1(C)C (stereo unspecified)	inactive	inactive	inactive	inactive	54.4 µM (active)	inactive	inactive	inactive	inactive	inactive	inactive	inactive	inactive	inactive	inactive	inactive	–	–	–	–
CC(C)Nc1ccc(Nc2ccccc2)cc1	26.6 µM (active) and 68.3 µM (active) and 30.6 µM (active)	inactive	23.7 µM (active) and inactive	inactive	–	inactive	inactive	inactive	inactive	inactive	inactive	inactive	inactive	inactive	inactive	inactive	inactive	inactive	–	–
ClC(Cl)(Cl)Br	inactive	inactive	inactive	inactive	inactive	–	inactive	inactive	inactive	inactive	inactive	inactive	inactive	inactive	inactive	inactive	inactive	inactive	inactive	–
ClCc1ccccn1	–	inactive	inactive	inactive	inactive	inactive	inactive	inactive	inactive	inactive	inactive	inactive	inactive	inactive	inactive	inactive	inactive	inactive	inactive	inactive
CCCCSP(=O)(SCCCC)SCCCC	inactive	inactive	inactive	inactive	–	inactive	inactive	inactive	inactive	inactive	inactive	inactive	inactive	inactive	inactive	inactive	–	inactive	inactive	–
N#Cc1nn(-c2c(Cl)cc(C(F)(F)F)cc2Cl)c(N)c1S(=O)C(F)(F)F (stereo unspecified)	–	inactive	inactive	inactive	10.6 µM (active) and 1.54 µM (active)	inactive	inactive	inactive	inactive	inactive	inactive	inactive	inactive	inactive	inactive	inactive	inactive	inactive	–	5.31 µM (active) and 1.54 µM (active)
O=NN1CCOCC1	inactive	inactive	inactive	inactive	inactive	inactive	inactive	inactive	inactive	inactive	inactive	inactive	inactive	inactive	inactive	inactive	–	inactive	inactive	inactive
N#Cc1cccnc1	–	inactive	inactive	inactive	inactive	inactive	inactive	inactive	inactive	inactive	inactive	inactive	inactive	inactive	inactive	inactive	inactive	inactive	inactive	inactive
C[C@]12CCC(=O)C=C1CC[C@@H]1[C@@H]2CC[C@@]2(C)[C@H]1CC[C@]2(C)O	–	inactive	inactive and 54.5 µM (active)	inactive	inactive	inactive	inactive	inactive	inactive	inactive	inactive	inactive	inactive	inactive	inactive	inactive	inactive	inactive	6.01 µM (active) and 4.25 µM (active) and 2.61 µM (active)	inactive
CC(C)=CC1C(C(=O)OCc2cccc(Oc3ccccc3)c2)C1(C)C (stereo unspecified)	–	inactive	inactive	inactive	inactive	inactive	inactive	inactive	inactive	inactive	inactive	inactive	inactive	inactive	inactive	inactive	inactive	inactive	–	inactive
CCNCC	–	inactive	inactive	inactive	inactive	inactive	inactive	inactive	inactive	inactive	inactive	inactive	inactive	inactive	inactive	inactive	inactive	inactive	inactive	inactive
O=[N+]([O-])c1ccc(Cl)c([N+](=O)[O-])c1	55.3 µM (active) and 12.2 µM (active)	24.7 µM (active)	22 µM (active) and 54.5 µM (active)	55.3 µM (active) and 68.6 µM (active)	22 µM (active) and 21.7 µM (active)	–	inactive	inactive	inactive	inactive	inactive	inactive	inactive	inactive	inactive	inactive	–	–	–	–
c1ccc2c(c1)Nc1ccccc1S2	inactive	inactive	inactive	inactive	29.8 µM (active)	inactive	inactive	inactive	inactive	inactive	inactive	inactive	inactive	inactive	inactive	inactive	inactive	–	–	–
CCOP(=S)(OCC)OP(=S)(OCC)OCC	inactive	–	inactive	inactive	inactive	–	inactive	inactive	inactive	inactive	inactive	inactive	inactive	inactive	inactive	inactive	–	inactive	inactive	–
N#CCCCCC#N	–	inactive	inactive	inactive	inactive	inactive	inactive	inactive	inactive	inactive	inactive	inactive	inactive	inactive	inactive	inactive	inactive	inactive	inactive	inactive
